This passage reports activity change, negative = inhibition and Potency results from PubChem BioAssay (Tox21).

Records with an inconclusive call do not appear. Entries that show only a call come without a potency. Values without a mark were called inactive. Calls of active or inactive are those of the source. Calls come from the whole dose curve; as a rule, active = well fitted inhibition curve with a large enough effect in the repeat runs; inconclusive = weak or mixed curves; inactive = no such curve, though single readings can be large or run the other way. Where a SMILES comes first, the peptide text is derived from it. [ ]: non-standard residue; d: D form. pGlu = O=C1CC[C@@H](C(=O)O)N1
Potency is the fitted concentration of half-maximal effect.

Cytochrome P450 2C19 (Homo sapiens), sequence (P33261 whole entry, looked up): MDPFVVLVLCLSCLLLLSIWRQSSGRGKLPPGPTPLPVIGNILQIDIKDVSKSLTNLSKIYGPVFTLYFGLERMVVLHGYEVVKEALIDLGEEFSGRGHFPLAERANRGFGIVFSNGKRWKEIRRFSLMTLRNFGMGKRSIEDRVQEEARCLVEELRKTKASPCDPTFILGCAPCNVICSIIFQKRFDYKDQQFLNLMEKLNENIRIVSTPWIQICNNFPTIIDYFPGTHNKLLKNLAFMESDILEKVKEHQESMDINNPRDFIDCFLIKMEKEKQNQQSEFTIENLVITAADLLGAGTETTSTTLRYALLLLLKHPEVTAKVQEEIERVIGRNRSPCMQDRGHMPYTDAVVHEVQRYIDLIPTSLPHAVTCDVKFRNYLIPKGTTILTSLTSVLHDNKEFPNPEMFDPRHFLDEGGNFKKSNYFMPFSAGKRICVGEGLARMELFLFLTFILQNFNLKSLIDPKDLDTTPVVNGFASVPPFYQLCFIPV

For this assay, the target named is Cytochrome P450 2C19 (Homo sapiens) (UniProt P33261). The assay is described as follows: Cytochrome P450 Family 2 Subfamily C Member 19 (CYP2C19) small molecule antagonists: luciferase reporter qHTS assay (AID 1671197). Note: nearly all actives have a fitted effect of over 65% in size. The conditions noted are these: P450-Glo CYP2C19 enzyme, luciferin luminescence, 1 h; series mostly up to 52.9 µM. The text has this:
National Center for Advancing Translational Sciences [NCATS]
U.S. Environmental Protection Agency [EPA]
National Institutes of Environmental Health Sciences [NIEHS]
National Toxicology Program [NTP]
U.S. Food and Drug Administration [FDA]
Cytochrome P450 (CYP) enzymes are membrane-bound hemeproteins that play a key role in metabolism of drugs and xenobiotics. Evaluation of the effect of chemicals on CYP isozymes is useful to minimize the adverse drug reactions and toxicities in drug development process. Tox21 chemicals were tested for their effect on CYP enzyme activities by using P450-Glo (TM) screening systems (Promega Corporation, Madison, WI). These systems provide a luminescent method containing proluciferin substrates and are converted to luciferin products by CYP isozymes. The luciferin products formed are detected with a luciferin detection reagent, and the amount of light produced is proportional to CYP activity. P450-Glo (TM) CYP2C19 screening system (Catalog. No. V9880) was used to detect the compounds that interfere in CYP2C19 activity. The positive control compound used for CYP2C19 assay is ketoconazole (Sigma-Aldrich, St. Louis, MO).
Tox21 Assay Protocol Summary:
Two ul of enzyme-substrate mix was dispensed into medium binding white/solid 1536-well plates (Greiner Bio-One North America Inc., Monroe, NC) using a BioRaptr Flying Reagent Dispenser (FRD, Beckman Coulter, Brea, CA). Compounds dissolved in DMSO and positive control (ketoconazole) were transferred to the assay plates at 23 nl using a Pintool station (Wako, San Diego, CA). The assay plates were incubated at room temperature for 10 min. Then 2 ul of NADPH regeneration solution was added to each well of the assay plates using an FRD and incubated at 37C for 1 h. The reaction was stopped by adding 4 ul of detection reagent using an FRD and after 20 min incubation at room temperature the luminescence signal was measured using a ViewLux plate reader (Perkin Elmer, Shelton, CT). Data were expressed as relative luminescence units.
For orientation: Reporter assays use an easily measured gene product as a stand-in for the process of interest.
Turning to `CCCCCCCCCCOc1cc2c(=O)c(C(=O)OCC)c[nH]c2cc1OCC`, the activity change, negative = inhibition was 52.8% [at 10.5 µM].

As to `CC(C)[C@H]1CC[C@@H](C)CC1=O`, the Potency result is “inactive”.

With `CC1CCC(CO)CC1` (stereo not given), the Potency entry is “inactive”.

Take `CN1CC(=O)N/C1=N/C(=O)Nc1cccc(Cl)c1`: the Potency entry was “inactive”.

For `O=C(CO)[C@@H](O)[C@H](O)[C@@H](O)CO`, the Potency entry was “inactive”.

For `O=S(=O)(O)c1cccc(S(=O)(=O)O)c1`, the Potency result was “inactive”.

Consider `COCCOCC(OC)OC`, for which the Potency result was “inactive”.

On to `C[C@H]1C[C@H]2[C@@H]3CCC4=CC(=O)C=C[C@]4(C)[C@H]3C(=O)C[C@]2(C)[C@@]1(O)C(=O)CO`, for which the Potency entry is “inactive”.

In the case of `C=CN1CCCCCC1=O`, the Potency result is “inactive”.

As for `NCCCC[C@H](N[C@@H](CCc1ccccc1)C(=O)O)C(=O)N1CCC[C@H]1C(=O)O`, the Potency result was “inactive”.

Take `C[N+]12CCC(CC1)C(OC(=O)C(O)(c1ccccc1)c1ccccc1)C2` (stereo not given): the Potency result was “inactive”.

In the case of `CCOC(=O)CCC(=O)OCC`, the Potency entry was “inactive”.

With `[K+]`, the Potency result is “inactive”.

For `CCOc1c(N2CCOCC2)cnn(C)c1=O`, the Potency entry was “inactive”.

Consider `CC(=O)N[C@H]1[C@H]([C@H](O)[C@H](O)CO)OC(C(=O)O)=C[C@@H]1N=C(N)N`, for which the Potency result was “inactive”.

Take `CCNC(=O)[C@@H]1CCCN1C(=O)[C@H](CCCN=C(N)N)NC(=O)[C@H](CC(C)C)NC(=O)CNC(=O)[C@H](Cc1ccc(O)cc1)NC(=O)[C@H](CO)NC(=O)[C@H](Cc1c[nH]c2ccccc12)NC(=O)[C@H](Cc1cnc[nH]1)NC(=O)[C@@H]1CCC(=O)N1` ([pGlu]HWSYGLRP-NHEt): the Potency result is “inactive”.

With `COc1cc(C(=O)OC(COCCC(C)C)CN2CCOCC2)cc(OC)c1OC` (stereo not given), the Potency was 3.47 µM (active).

On to `C=C(C)C(=O)OCC(O)CO` (stereo not given), for which the Potency result is “inactive”.

As to `O=C(O)Cc1csc(-c2ccc(Cl)cc2)n1`, the Potency entry was “inactive”.

As for `CO[Si](C)(OC)c1ccccc1`, the Potency is 7.1 µM (active).

`CC(C)(C)C(=O)Oc1ccc(S(=O)(=O)Nc2ccccc2C(=O)NCC(=O)O)cc1`: the Potency entry was “inactive”.

As for `CO[C@@]1(NC(=O)CSC[C@@H](N)C(=O)O)C(=O)N2C(C(=O)O)=C(CSc3nnnn3C)CS[C@@H]21`, the Potency result is “inactive”.

With `CNC(=O)Nc1ccc(Cl)c(Cl)c1`, the Potency was 28.3 µM (active).

`COCCOC[C@H](CC1(C(=O)NC2CCC(C(=O)O)CC2)CCCC1)C(=O)Oc1ccc2c(c1)CCC2` (stereo not given in full): the Potency entry is “inactive”.

With `N[C@H](C(=O)O)[C@@H](O)c1ccc(O)c(O)c1`, the Potency result was “inactive”.

For `CC(C)(C)c1ccc(-c2ccc(C(C)(C)C)cc2)cc1`, the Potency result is “inactive”.

As for `CCCO[Si](OCCC)(OCCC)OCCC`, the Potency result was “inactive”.

Take `CN(C)CCN(C)CCN(C)C`: the Potency result was “inactive”.

Turning to `CCOC(=O)C1=NOC(c2ccccc2)(c2ccccc2)C1`, the Potency is 20 µM (active).

Consider `CCCCOCCOC(=O)CCCCCCCCC(=O)OCCOCCCC`, for which the Potency was 31.7 µM (active).

Consider `CCOC(=O)COC(=O)c1ccccc1C(=O)OCC`, for which the Potency was 20 µM (active).

On to `CC(C#N)(CCC(=O)O)N=NC(C)(C#N)CCC(=O)O` (stereo not given), for which the Potency entry is “inactive”.

Regarding `COc1ccnc(CS(=O)c2nc3cc(OC(F)F)ccc3[nH]2)c1OC` (stereo not given), the Potency was 8.99 µM (active).

In the case of `Cc1ccc(C(=O)c2ccc(CC(=O)O)n2C)cc1`, the Potency result was “inactive”.

With `CCCCc1ccc2c(n1)[C@@H](c1ccc(OC)cc1C[C@H](C)C(=O)O)[C@H](C(=O)O)[C@H]2c1ccc2c(c1)OCO2`, the Potency result was “inactive”.

For the molecule `O=CN(CCO)CCO`, the Potency result was “inactive”.

In the case of `C[N+](C)(C)CCCCCCCCCC[N+](C)(C)C`, the Potency result was “inactive”.

Take `C=CC(=O)OCCCl`: the Potency is 81.5 µM (active).

With `C[C@@H]1CCC[C@H](C)N1`, the Potency result was “inactive”.

Take `CCOc1ccccc1OCC`: the Potency is 71 µM (active).
